The results in this text go back to PubChem BioAssay (EPA / NIEHS).

Usually AC50 stands for the concentration giving half of the maximal activity seen.

Active and inactive are the calls of the source. The calls were made as follows: active = hit-call score of the fitted dose curve at least 0.9, where 1 is the maximum; inactive = score below 0.9.

Conditions in all cases: mRNA level, 48 h; actives raise or lower the signal
Read-out in experiment [1]: NAD(P)H dehydrogenase [quinone] 1 (NQO1), NQO1 (gene 1728)
The experiment is described as follows: LTEA_HepaRG_NQO1: Life Technologies and Expression Analysis (LTEA) Assay for NAD(P)H dehydrogenase [quinone] 1 (NQO1) using HepaRG (AID 2283526). The method, boiled down:
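Human HepaRG hepatic cells received chemicals for 48 h in serum-free induction medium with 0.5% DMSO, up to 100 uM. Expression was assessed by TaqMan qRT-PCR against housekeeping controls and fitted bidirectionally against DMSO.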

Read-out in experiment [2]: Nuclear factor erythroid 2-related factor 2 (Homo sapiens) (UniProt Q16236)
The experiment is described as follows: LTEA_HepaRG_NFE2L2: Life Technologies and Expression Analysis (LTEA) Assay for Nuclear factor erythroid 2-related factor 2 (NFE2L2) Transcription Factor using HepaRG (AID 2283527). A digest of the protocol:
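Transcript level of NFE2L2 is the read-out, measured by microfluidic TaqMan qRT-PCR and normalized to three housekeeping genes. Human HepaRG cultures received test chemical for 48 h at up to 100 uM in half-log steps. Gain or loss of signal is fitted relative to 0.5% DMSO.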

Read-out in experiment [3]: succinate dehydrogenase complex iron sulfur subunit B (SDHB), SDHB (gene 6390)
The experiment is described as follows: LTEA_HepaRG_SDHB: Life Technologies and Expression Analysis (LTEA) Assay for succinate dehydrogenase complex iron sulfur subunit B (SDHB) using HepaRG (AID 2283528). A digest of the protocol:
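SDHB transcript level read by TaqMan qRT-PCR, housekeeping-normalised (ACTB, GAPDH, POLR2A), after 48 h chemical treatment of plated HepaRG cells; eight concentrations top 100 uM, half-log steps, 0.5% DMSO, duplicates; fitted both directions against DMSO.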

Read-out in experiment [4]: Signal transducer and activator of transcription 3 (Homo sapiens) (UniProt P40763)
The experiment is described as follows: LTEA_HepaRG_STAT3: Life Technologies and Expression Analysis (LTEA) Assay for Signal transducer and activator of transcription (STAT3) using HepaRG (AID 2283529). The method, boiled down: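 Read-out is STAT3 mRNA level by qRT-PCR, normalized to three housekeeping genes, in human HepaRG liver cells treated for 48 h. Concentrations ran from 100 uM downward in half-log steps; curves were fitted for gain or loss relative to 0.5% DMSO.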

Read-out in experiment [5]: solute carrier (SLCO1B1), SLCO1B1 (gene 10599)
The experiment is described as follows: LTEA_HepaRG_SLCO1B1: Life Technologies and Expression Analysis (LTEA) Assay for solute carrier (SLCO1B1) using HepaRG (AID 2283530). A digest of the protocol: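 Differentiated human HepaRG cells, plated 48 h, switched to serum-free induction medium and exposed in duplicate for 48 h to 8 half-log concentrations (top 100 uM) in 0.5% DMSO. SLCO1B1 mRNA by TaqMan qRT-PCR, normalized to ACTB/GAPDH/POLR2A.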

Read-out in experiment [6]: sulfotransferase 2A1 (SULT2A1), SULT2A1 (gene 6822)
The experiment is described as follows: LTEA_HepaRG_SULT2A1: Life Technologies and Expression Analysis (LTEA) Assay for sulfotransferase 2A1 (SULT2A1) using HepaRG (AID 2283531). The method, boiled down: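 Differentiated human HepaRG cells in serum-free induction medium were exposed for 48 h to eight half-log concentrations (top 100 uM, 0.5% DMSO). SULT2A1 mRNA was measured by qRT-PCR, normalized to ACTB, GAPDH and POLR2A, and fitted bidirectionally against DMSO.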

Read-out in experiment [7]: Transforming Growth Factor (TGFA), TGFA (gene 7039)
The experiment is described as follows: LTEA_HepaRG_TGFA: Life Technologies and Expression Analysis (LTEA) Assay for Transforming Growth Factor (TGFA) using HepaRG (AID 2283532). A digest of the protocol:
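HepaRG (human liver line), 48 h exposure, 8 conc. half-log down from 100 uM, 0.5% DMSO vehicle, duplicates; serum-free induction medium. TGFA mRNA by TaqMan qRT-PCR, ACTB/GAPDH/POLR2A normalization; gain/loss fit vs DMSO.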

Read-out in experiment [8]: Transforming Growth Factor (TGFB1), TGFB1 (gene 7040)
The experiment is described as follows: LTEA_HepaRG_TGFB1: Life Technologies and Expression Analysis (LTEA) Assay for Transforming Growth Factor (TGFB1) Transporter using HepaRG (AID 2283533). A digest of the protocol: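 Differentiated human HepaRG cells in serum-free induction medium were exposed in duplicate for 48 h to eight concentrations (top 100 uM, half-log steps, 0.5% DMSO). TGFB1 mRNA was quantified by qRT-PCR, normalized to ACTB, GAPDH, POLR2A, and fitted bidirectionally against DMSO.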

Read-out in the next experiment: TIMP1, TIMP1 (gene 7076)
The experiment is described as follows: LTEA_HepaRG_TIMP1: Life Technologies and Expression Analysis (LTEA) Assay for TIMP1 using HepaRG (AID 2283534).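 As to outcome: TaqMan qRT-PCR signal normalized to ACTB GAPDH and POLR2A housekeeping genes.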 The method, boiled down:
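Differentiated human HepaRG cells in serum-free induction medium were exposed 48 h to chemicals (8 half-log concentrations, top 100 uM, 0.5% DMSO). TIMP1 mRNA was quantified by TaqMan qRT-PCR, normalized to ACTB/GAPDH/POLR2A; bidirectional fit versus DMSO.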

Read-out in experiment [9]: Tumor necrosis factor receptor 1 (TNFRSF1A), TNFRSF1A (gene 7132)
The experiment is described as follows: LTEA_HepaRG_TNFRSF1A: Life Technologies and Expression Analysis (LTEA) Assay for Tumor necrosis factor receptor 1 (TNFRSF1A) using HepaRG (AID 2283535). The method, boiled down:
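Differentiated human HepaRG cells were exposed in duplicate for 48 h in serum-free induction medium to eight concentrations (top 100 uM, half-log steps, 0.5% DMSO). TNFRSF1A mRNA was quantified by qRT-PCR, normalized to ACTB, GAPDH and POLR2A, then fitted bidirectionally against DMSO.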

Signal transducer and activator of transcription 3 (Homo sapiens), sequence (P40763 whole entry, looked up): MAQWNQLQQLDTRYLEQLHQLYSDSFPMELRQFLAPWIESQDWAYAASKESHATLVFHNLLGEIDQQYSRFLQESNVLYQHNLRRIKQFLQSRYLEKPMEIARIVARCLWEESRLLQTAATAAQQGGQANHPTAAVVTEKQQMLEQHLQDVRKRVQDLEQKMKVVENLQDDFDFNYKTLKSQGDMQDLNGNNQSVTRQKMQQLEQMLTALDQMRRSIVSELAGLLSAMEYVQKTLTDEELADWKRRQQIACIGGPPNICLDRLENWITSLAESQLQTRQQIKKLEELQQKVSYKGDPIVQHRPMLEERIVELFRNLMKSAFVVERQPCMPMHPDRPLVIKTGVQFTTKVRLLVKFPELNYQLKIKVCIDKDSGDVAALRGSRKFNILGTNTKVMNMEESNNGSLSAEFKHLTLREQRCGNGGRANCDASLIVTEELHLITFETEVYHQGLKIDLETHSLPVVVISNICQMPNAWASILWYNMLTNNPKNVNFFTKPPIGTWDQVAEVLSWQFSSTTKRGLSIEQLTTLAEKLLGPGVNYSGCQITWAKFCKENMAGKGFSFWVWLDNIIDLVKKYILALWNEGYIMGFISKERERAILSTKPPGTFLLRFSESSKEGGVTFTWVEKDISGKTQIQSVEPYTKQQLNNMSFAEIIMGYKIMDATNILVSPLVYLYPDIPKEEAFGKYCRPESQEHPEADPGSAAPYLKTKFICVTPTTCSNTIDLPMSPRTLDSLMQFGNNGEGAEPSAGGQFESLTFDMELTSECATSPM
Nuclear factor erythroid 2-related factor 2 (Homo sapiens), sequence (Q16236 whole entry, looked up): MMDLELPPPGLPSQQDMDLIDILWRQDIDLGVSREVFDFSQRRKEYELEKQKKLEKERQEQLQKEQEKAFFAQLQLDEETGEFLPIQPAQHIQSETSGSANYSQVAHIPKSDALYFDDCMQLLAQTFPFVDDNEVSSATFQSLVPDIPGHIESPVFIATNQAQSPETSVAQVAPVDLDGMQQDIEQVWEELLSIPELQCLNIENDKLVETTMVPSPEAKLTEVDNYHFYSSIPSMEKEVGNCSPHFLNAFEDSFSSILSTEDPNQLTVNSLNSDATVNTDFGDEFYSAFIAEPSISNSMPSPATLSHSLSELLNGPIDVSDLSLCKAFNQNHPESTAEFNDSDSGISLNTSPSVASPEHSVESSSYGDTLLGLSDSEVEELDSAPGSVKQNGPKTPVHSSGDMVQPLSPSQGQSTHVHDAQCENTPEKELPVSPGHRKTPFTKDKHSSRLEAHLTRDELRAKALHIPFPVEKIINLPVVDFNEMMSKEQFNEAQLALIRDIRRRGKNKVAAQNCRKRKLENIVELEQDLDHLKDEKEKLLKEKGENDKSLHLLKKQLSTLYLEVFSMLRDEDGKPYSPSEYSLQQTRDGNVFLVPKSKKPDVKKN

Consider `O=C(Nc1ccc(Cl)cc1)Nc1ccc(Cl)c(Cl)c1`, for which the AC50 is 17.8 µM (active) in [1]; 13.2 µM (active) in experiment [3]; 14.2 µM (active) in [4]; 18.7 µM (active) in experiment [5]; 22.7 µM (active) in experiment [6]; 25.5 µM (active) in [7]. Further, the AC50 in experiment [8] was 24.4 µM (active); with TIMP1, TIMP1 (gene 7076), 16 µM (active); in [9] it was 13.1 µM (active). In addition, the call in [2] was inactive.
With `CCCCCCCCCC(=O)O`, the compound was called inactive in experiment [1], in experiment [2], in experiment [3], in [4], in experiment [5] and in [6]. For the same compound, the outcome in experiment [7] is “inactive”; in experiment [8] it was “inactive”; with TIMP1, TIMP1 (gene 7076), “inactive”; in experiment [9], “inactive”.
As to `O=C(O)Cn1c(=O)n(Cc2ccc(Br)cc2F)c(=O)c2ccc(Cl)cc21`, the result in experiment [1], in experiment [2], in [3], in [4], in experiment [5] and in experiment [6] was inactive. The outcome in experiment [7] was “inactive”; in experiment [8], “inactive”; in the experiment with TIMP1, TIMP1 (gene 7076) it was “inactive”; in [9], “inactive”.
As to `CC(O)CC(C)(C)O` (centres undefined), the outcome in experiment [1], in experiment [2], in [3], in [4], in experiment [5] and in experiment [6] was inactive. The outcome in experiment [7] was “inactive”; in [8], “inactive”; with TIMP1, TIMP1 (gene 7076) it was “inactive”; in experiment [9], “inactive”.
Consider `Cc1cn([C@H]2C[C@H](N=[N+]=[N-])[C@@H](CO)O2)c(=O)[nH]c1=O`, for which the compound was called inactive in [1], in experiment [2], in experiment [3], in experiment [4], in experiment [5] and in experiment [7]. Besides, the outcome in [8] is “inactive”; in the experiment with TIMP1, TIMP1 (gene 7076) it was “inactive”; in [9] it was “inactive”.
Turning to `O=C(OCCCCCCOC(=O)c1ccccc1)c1ccccc1`, the compound was classed as inactive in experiment [1], in [2], in experiment [3], in experiment [4], in experiment [5] and in [6]. In addition, the outcome in [7] was “inactive”; in [8] it was “inactive”; with TIMP1, TIMP1 (gene 7076), “inactive”; in [9] it was “inactive”.
`Cc1ccc2oc(CN(Cc3ccccc3)C(=O)Nc3c(F)cc(F)cc3F)c(-c3ccc(Cl)cc3)c2c1`: the result in experiment [1], in experiment [2], in [3], in experiment [4], in [5] and in [6] was inactive. The outcome is “inactive” in experiment [7]; “inactive” in [8]; “inactive” with TIMP1, TIMP1 (gene 7076); “inactive” in [9].
`OCCO`: the outcome in experiment [1], in experiment [2], in [3], in [4], in experiment [5] and in experiment [6] was inactive. Besides, the outcome in experiment [7] was “inactive”; in [8], “inactive”; with TIMP1, TIMP1 (gene 7076), “inactive”; in experiment [9] it was “inactive”.
As to `Cc1c2ccccc2c(C)c2c1ccc1ccccc12`, the outcome in [1] was “inactive”; in [3], “inactive”; in experiment [4], “inactive”; with TIMP1, TIMP1 (gene 7076), “inactive”; in experiment [9] it was “inactive”. Besides, the AC50 was 90.5 µM (active) in experiment [2]; 59.5 µM (active) in experiment [5]; 71.1 µM (active) in experiment [6]; 63.3 µM (active) in [7]; 35 µM (active) in [8].
As for `CC[C@H](NC(=O)c1cc(F)ccc1NS(=O)(=O)c1cccc2cccnc12)c1ccccc1`, the call in experiment [1], in experiment [2], in [3], in experiment [4], in [7] and in experiment [8] was inactive. The outcome in the experiment with TIMP1, TIMP1 (gene 7076) was “inactive”; in experiment [9] it was “inactive”. The AC50 in experiment [5] was 77.6 µM (active); in [6], 84.8 µM (active).
Regarding `CCCCCc1ccc(N)cc1`, the call in [1], in [2], in experiment [3], in experiment [4], in [5] and in experiment [6] was inactive. Moreover, the outcome is “inactive” in [7]; “inactive” in experiment [8]; “inactive” with TIMP1, TIMP1 (gene 7076); “inactive” in experiment [9].
In the case of `CCOC(=O)O[C@H](C)OC(=O)c1ccc2c(c1)cc(C(=O)NC1CCN(C(C)C)CC1)n2Cc1cc(-c2ccc(Cl)s2)on1`, the compound was classed as inactive in experiment [1], in experiment [2], in experiment [3], in experiment [4], in [5] and in experiment [6]. The outcome in [7] is “inactive”; in [8], “inactive”; with TIMP1, TIMP1 (gene 7076), “inactive”; in [9], “inactive”.
Regarding `NCc1cccc(C2CCN(C(=O)c3ccc(C#Cc4ccccc4F)o3)CC2)c1`, the result in experiment [1], in experiment [2], in experiment [3], in [4], in experiment [7] and in experiment [8] was inactive. Besides, the concentration at half-maximal activity (AC50) is 88.5 µM (active) in [5]; 92.9 µM (active) in experiment [6]; 85.9 µM (active) with TIMP1, TIMP1 (gene 7076); 91.9 µM (active) in experiment [9].
Turning to `c1ccc2n[nH]nc2c1`, the outcome in experiment [1], in [2], in [3], in experiment [4], in [5] and in experiment [6] was inactive. The outcome in [7] was “inactive”; in [8], “inactive”; in the experiment with TIMP1, TIMP1 (gene 7076) it was “inactive”; in experiment [9] it was “inactive”.
With `CN1C(=O)N(c2ccccc2Br)Cc2cnc(Nc3ccc4c(c3)OCC(CO)O4)nc21` (centres undefined), the call in experiment [1], in experiment [2] and in experiment [7] was inactive. Also, the AC50 is 12.2 µM (active) in [3]; 50 µM (active) in experiment [4]; 80.9 µM (active) in experiment [5]; 81.1 µM (active) in experiment [6]; 24.2 µM (active) in [8]; 11.9 µM (active) with TIMP1, TIMP1 (gene 7076). Moreover, in experiment [9], the AC50 was 83.7 µM (active).
For `CC1=CC(=O)/C(=C(/C)O)C(=O)O1`, the compound was called inactive in experiment [1], in experiment [2], in experiment [3], in experiment [4], in [5] and in experiment [6]. Further, the outcome in experiment [7] is “inactive”; in experiment [8], “inactive”; with TIMP1, TIMP1 (gene 7076), “inactive”; in [9], “inactive”.
As for `CC(=O)N1CCN(c2ccc(OC[C@H]3CO[C@](Cn4ccnc4)(c4ccc(Cl)cc4Cl)O3)cc2)CC1`, the compound was called inactive in [1]. Also, the AC50 is 12 µM (active) in experiment [2]; 30.8 µM (active) in [3]; 35 µM (active) in experiment [4]; 22.8 µM (active) in experiment [5]; 12.2 µM (active) in experiment [6]; 12.1 µM (active) in experiment [7]. In addition, the AC50 in experiment [8] was 90.9 µM (active); with TIMP1, TIMP1 (gene 7076) it was 83.1 µM (active); in experiment [9], 75.9 µM (active).
Consider `CCCCCCCCN(C)CCCCCCCC`, for which the result in [1], in experiment [2], in experiment [3], in [4], in [5] and in experiment [6] was inactive. Besides, the outcome in experiment [7] was “inactive”; in experiment [8], “inactive”; with TIMP1, TIMP1 (gene 7076), “inactive”; in [9] it was “inactive”.
